For part of these data: Entries with a potency or affinity are not part of this list. Active and inactive are the calls of the source. How the calls were made is not given here.

A word on the AC50: it is the concentration giving half of the maximal activity seen.

The conditions of the first assay: Ebola virus entry assay, blue channel fluorescence.
On to `Cc1cn[nH]c1`, for which the outcome was inactive.
Consider `CN(C)CCOC(c1ccc(Cl)cc1)c1ccccn1` (configuration not stated), for which the compound was called inactive.
`OCCOCCN1CCN(C(c2ccccc2)c2ccc(Cl)cc2)CC1` (configuration not stated): the compound was called inactive.
`Cc1nc2n(c(=O)c1CCN1CCC(c3noc4cc(F)ccc34)CC1)CCCC2`: the compound was called inactive.
Turning to `COc1cc2nc(N(C)CCCNC(=O)C3CCCO3)nc(N)c2cc1OC` (configuration not stated), the result was inactive.
On to `NCC(CC(=O)O)c1ccc(Cl)cc1` (configuration not stated), for which the result was inactive.
For the compound `O=C1CCc2cc(OCCCCc3nnnn3C3CCCCC3)ccc2N1`, the result was inactive.
Take `Cc1ccc(-n2[nH]c(C)c(N=Nc3cccc(-c4cccc(C(=O)O)c4)c3O)c2=O)cc1C`: the call was inactive.
The same measure, in the same setting: under `CN(C)c1ccc(O)c2c1C[C@H]1C[C@H]3[C@H](N(C)C)C(=O)C(C(N)=O)=C(O)[C@@]3(O)C(=O)C1=C2O` stands “inactive”.
As for `CCc1ccc(CCOc2ccc(CC3SC(=O)NC3=O)cc2)nc1` (configuration not stated), the compound was classed as inactive.
Still for that read-out and setting: under `CC(S)C(=O)NCC(=O)O` (configuration not stated) stands “inactive”; under `N=C(N)c1ccc(OCCCCCOc2ccc(C(=N)N)cc2)cc1`, “inactive”; under `CC(C)C[C@H](NC(=O)[C@H](Cc1ccccc1)NC(=O)c1cnccn1)B(O)O`, “inactive”.
With `O=C(O)c1ccc(-n2nc(-c3ccccc3O)nc2-c2ccccc2O)cc1`, the outcome was inactive.
As to `COc1ccc(C(CN(C)C)C2(O)CCCCC2)cc1` (configuration not stated), the compound was classed as inactive.
On the same count and under the same terms, then `Cc1nc(-c2ccc(OCC(C)C)c(C#N)c2)sc1C(=O)O`, with “inactive”.
`C[C@H]1c2cccc(O)c2C(O)=C2C(=O)[C@]3(O)C(O)=C(C(N)=O)C(=O)[C@@H](N(C)C)[C@@H]3[C@@H](O)[C@@H]21`: the result was inactive.
For `C[C@]12C/C(=C/O)C(=O)C[C@@H]1CC[C@@H]1[C@@H]2CC[C@@]2(C)[C@H]1CC[C@]2(C)O`, the compound was classed as inactive.
Still for that read-out and setting: under `CN(C)[C@@H]1C(=O)C(C(N)=O)=C(O)[C@@]2(O)C(=O)C3=C(O)c4c(O)cccc4[C@@](C)(O)[C@H]3C[C@@H]12` stands “inactive”; under `CN(Cc1cnc2nc(N)nc(N)c2n1)c1ccc(C(=O)N[C@@H](CCC(=O)O)C(=O)O)cc1`, “inactive”.
The same measure, in the same setting: then `CC(=O)Oc1cc2c(s1)CCN(C(C(=O)C1CC1)c1ccccc1F)C2` (configuration not stated), with “inactive”; and `CC[C@@]1(O)C(=O)OCc2c1cc1n(c2=O)Cc2cc3c(CN(C)C)c(O)ccc3nc2-1`, with “inactive”.
Same read-out and setting: then `CCOC(=O)Nc1ccc2c(c1)N(C(=O)CCN1CCOCC1)c1ccccc1S2`, with “inactive”.
In the case of `CC(=O)Nc1nnc(S(N)(=O)=O)s1`, the result was inactive.
On the same count and under the same terms, under `CC(=O)O[C@@]12CO[C@@H]1C[C@H](O)[C@@]1(C)C(=O)[C@H](O)C3=C(C)[C@@H](OC(=O)[C@H](O)[C@@H](NC(=O)OC(C)(C)C)c4ccccc4)C[C@@](O)([C@@H](OC(=O)c4ccccc4)[C@H]21)C3(C)C` stands “inactive”; under `CC#C[C@]1(O)CC[C@H]2[C@@H]3CCC4=CC(=O)CCC4=C3[C@@H](c3ccc(N(C)C)cc3)C[C@@]21C`, “inactive”.
On the same count and under the same terms, then `COC(=O)CCc1ccc(OCC(O)CNC(C)C)cc1` (configuration not stated), with “inactive”.
The same measure, in the same setting: under `CN(C)[C@@H]1C(=O)C(C(N)=O)=C(O)[C@@]2(O)C(=O)C3=C(O)c4c(O)ccc(Cl)c4[C@@H](O)[C@H]3C[C@@H]12` stands “inactive”; under `CN1C(=O)CC(C)(c2ccccc2)C1=O` (configuration not stated), “inactive”.
For the compound `CO[C@H]1C=CO[C@@]2(C)Oc3c(C)c(O)c4c(O)c(c(/C=N/N5CCN(C)CC5)c(O)c4c3C2=O)NC(=O)/C(C)=C\C=C[C@H](C)[C@H](O)[C@@H](C)[C@@H](O)[C@@H](C)[C@H](OC(C)=O)[C@@H]1C`, the outcome was inactive.
The same measure, in the same setting: then `Cc1cc2c(s1)Nc1ccccc1N=C2N1CCN(C)CC1`, with “inactive”; and `CC(C)(C)NC(=O)[C@H]1CC[C@H]2[C@@H]3CC[C@H]4NC(=O)C=C[C@]4(C)[C@H]3CC[C@]12C`, with “inactive”; and `CCc1c2c(nc3ccc(OC(=O)N4CCC(N5CCCCC5)CC4)cc13)-c1cc3c(c(=O)n1C2)COC(=O)[C@]3(O)CC`, with “inactive”.
Consider `CC(C)c1nc(CN(C)C(=O)N[C@H](C(=O)N[C@@H](Cc2ccccc2)C[C@H](O)[C@H](Cc2ccccc2)NC(=O)OCc2cncs2)C(C)C)cs1`, for which the compound was classed as inactive.
On the same count and under the same terms, then `NC[C@H](O)c1ccc(O)c(O)c1`, with “inactive”.

The conditions of the next assay: Ebola virus entry assay, reporter ratio channel; AC50: Channel type: primary unless noted; outcome: Channel type: primary unless noted.
Consider `Cc1cn[nH]c1`, for which the outcome was inactive.
On to `CN(C)CCOC(c1ccc(Cl)cc1)c1ccccn1` (configuration not stated), for which the AC50 is 39.8 µM (active).
The same measure, in the same setting: then `OCCOCCN1CCN(C(c2ccccc2)c2ccc(Cl)cc2)CC1` (configuration not stated), with 31.6 µM (active).
As to `Cc1nc2n(c(=O)c1CCN1CCC(c3noc4cc(F)ccc34)CC1)CCCC2`, the result was inactive.
With `COc1cc2nc(N(C)CCCNC(=O)C3CCCO3)nc(N)c2cc1OC` (configuration not stated), the AC50 was 35.5 µM (active).
With `NCC(CC(=O)O)c1ccc(Cl)cc1` (configuration not stated), the result was inactive.
As to `COC(=O)Nc1nc2ccc(C(=O)C3CC3)cc2[nH]1`, the AC50 was 7.94 µM (active).
On to `O=C1CCc2cc(OCCCCc3nnnn3C3CCCCC3)ccc2N1`, for which the outcome was inactive.
For `Cc1ccc(-n2[nH]c(C)c(N=Nc3cccc(-c4cccc(C(=O)O)c4)c3O)c2=O)cc1C`, the result was inactive.
The same measure, in the same setting: under `CN(C)c1ccc(O)c2c1C[C@H]1C[C@H]3[C@H](N(C)C)C(=O)C(C(N)=O)=C(O)[C@@]3(O)C(=O)C1=C2O` stands “inactive”.
`CN[C@H]1CC[C@@H](c2ccc(Cl)c(Cl)c2)c2ccccc21`: the AC50 was 1.58 µM (active).
Regarding `CCc1ccc(CCOc2ccc(CC3SC(=O)NC3=O)cc2)nc1` (configuration not stated), the outcome was inactive.
Same read-out and setting: then `CC(S)C(=O)NCC(=O)O` (configuration not stated), with “inactive”.
On the same count and under the same terms, then `N=C(N)c1ccc(OCCCCCOc2ccc(C(=N)N)cc2)cc1`, with “inactive”.
For `CC(C)C[C@H](NC(=O)[C@H](Cc1ccccc1)NC(=O)c1cnccn1)B(O)O`, the AC50 is 1.26 µM (active).
For `O=C(O)c1ccc(-n2nc(-c3ccccc3O)nc2-c2ccccc2O)cc1`, the outcome was inactive.
On to `COc1ccc(C(CN(C)C)C2(O)CCCCC2)cc1` (configuration not stated), for which the AC50 is 39.8 µM (active).
For the compound `Cc1nc(-c2ccc(OCC(C)C)c(C#N)c2)sc1C(=O)O`, the result was inactive.
For the compound `C[C@H]1c2cccc(O)c2C(O)=C2C(=O)[C@]3(O)C(O)=C(C(N)=O)C(=O)[C@@H](N(C)C)[C@@H]3[C@@H](O)[C@@H]21`, the AC50 is 20 µM (active).
On to `C[C@]12C/C(=C/O)C(=O)C[C@@H]1CC[C@@H]1[C@@H]2CC[C@@]2(C)[C@H]1CC[C@]2(C)O`, for which the AC50 was 14.1 µM (active).
Regarding `CN(C)[C@@H]1C(=O)C(C(N)=O)=C(O)[C@@]2(O)C(=O)C3=C(O)c4c(O)cccc4[C@@](C)(O)[C@H]3C[C@@H]12`, the AC50 is 31.6 µM (active).
`CN(Cc1cnc2nc(N)nc(N)c2n1)c1ccc(C(=O)N[C@@H](CCC(=O)O)C(=O)O)cc1`: the outcome was inactive.
Turning to `CC(=O)Oc1cc2c(s1)CCN(C(C(=O)C1CC1)c1ccccc1F)C2` (configuration not stated), the result was inactive.
Regarding `CC[C@@]1(O)C(=O)OCc2c1cc1n(c2=O)Cc2cc3c(CN(C)C)c(O)ccc3nc2-1`, the AC50 was 7.94 µM (active).
With `CCOC(=O)Nc1ccc2c(c1)N(C(=O)CCN1CCOCC1)c1ccccc1S2`, the AC50 is 39.8 µM (active).
As for `CC(=O)Nc1nnc(S(N)(=O)=O)s1`, the outcome was inactive.
With `CC(=O)O[C@@]12CO[C@@H]1C[C@H](O)[C@@]1(C)C(=O)[C@H](O)C3=C(C)[C@@H](OC(=O)[C@H](O)[C@@H](NC(=O)OC(C)(C)C)c4ccccc4)C[C@@](O)([C@@H](OC(=O)c4ccccc4)[C@H]21)C3(C)C`, the AC50 was 20 µM (active).
Turning to `CC#C[C@]1(O)CC[C@H]2[C@@H]3CCC4=CC(=O)CCC4=C3[C@@H](c3ccc(N(C)C)cc3)C[C@@]21C`, the result was inactive.
With `COC(=O)CCc1ccc(OCC(O)CNC(C)C)cc1` (configuration not stated), the AC50 was 31.6 µM (active).
Take `CN(C)[C@@H]1C(=O)C(C(N)=O)=C(O)[C@@]2(O)C(=O)C3=C(O)c4c(O)ccc(Cl)c4[C@@H](O)[C@H]3C[C@@H]12`: the AC50 is 28.2 µM (active).
On to `CN1C(=O)CC(C)(c2ccccc2)C1=O` (configuration not stated), for which the result was inactive.
On to `CO[C@H]1C=CO[C@@]2(C)Oc3c(C)c(O)c4c(O)c(c(/C=N/N5CCN(C)CC5)c(O)c4c3C2=O)NC(=O)/C(C)=C\C=C[C@H](C)[C@H](O)[C@@H](C)[C@@H](O)[C@@H](C)[C@H](OC(C)=O)[C@@H]1C`, for which the result was inactive.
In the case of `Cc1cc2c(s1)Nc1ccccc1N=C2N1CCN(C)CC1`, the AC50 was 39.8 µM (active).
With `CC(C)(C)NC(=O)[C@H]1CC[C@H]2[C@@H]3CC[C@H]4NC(=O)C=C[C@]4(C)[C@H]3CC[C@]12C`, the outcome was inactive.
Turning to `CCc1c2c(nc3ccc(OC(=O)N4CCC(N5CCCCC5)CC4)cc13)-c1cc3c(c(=O)n1C2)COC(=O)[C@]3(O)CC`, the AC50 was 28.2 µM (active).
Regarding `CC(C)c1nc(CN(C)C(=O)N[C@H](C(=O)N[C@@H](Cc2ccccc2)C[C@H](O)[C@H](Cc2ccccc2)NC(=O)OCc2cncs2)C(C)C)cs1`, the concentration at half-maximal activity (AC50) was 22.4 µM (active).
Same read-out and setting: under `NC[C@H](O)c1ccc(O)c(O)c1` stands 7.94 µM (active).

(Values after PubChem BioAssay (NCATS).)
